Experimental data from PubChem BioAssay AID504386 (National Center for Advancing Translational Sciences (NCATS), 2011).
Inconclusive results are not listed. Activity calls are given as the source filed them. The call rests on the fitted dose curve; in most records, active means well fitted curve in the direction sought with a large enough effect; inconclusive means small, poorly fitted or top-dose-only effect, or another doubt; inactive means no such curve, though single readings can be large or run the other way.

The molecules below were run against Runt-related transcription factor 1 (Homo sapiens) + Core-binding factor subunit beta (Homo sapiens) (UniProt Q01196+Q13951) (assay: qHTS Assay for Compounds Blocking the Interaction Between CBF-beta and RUNX1 for the Treatment of Acute Myeloid Leukemia: SAR for Probe). Conditions: AlphaScreen CBFb-His/RUNX1-biotin binding, biochemical; series mostly up to 136 µM; activity change, negative = inhibition: at the top concentration.
Runt-related transcription factor 1 (Homo sapiens) + Core-binding factor subunit beta (Homo sapiens), sequence (Q01196 whole entry, looked up): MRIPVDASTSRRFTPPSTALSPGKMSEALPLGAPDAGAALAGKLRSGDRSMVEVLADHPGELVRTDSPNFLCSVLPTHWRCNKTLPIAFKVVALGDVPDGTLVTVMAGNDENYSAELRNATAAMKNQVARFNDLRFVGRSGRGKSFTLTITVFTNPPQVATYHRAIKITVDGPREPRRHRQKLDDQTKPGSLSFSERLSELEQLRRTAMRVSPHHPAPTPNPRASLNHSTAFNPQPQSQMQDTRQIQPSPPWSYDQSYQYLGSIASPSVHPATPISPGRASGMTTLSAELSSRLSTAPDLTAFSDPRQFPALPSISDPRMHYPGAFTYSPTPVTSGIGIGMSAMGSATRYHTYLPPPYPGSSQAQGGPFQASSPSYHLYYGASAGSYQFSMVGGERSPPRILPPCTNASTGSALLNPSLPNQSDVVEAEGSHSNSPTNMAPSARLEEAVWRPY
Runt-related transcription factor 1 (Homo sapiens) + Core-binding factor subunit beta (Homo sapiens), sequence (Q13951 whole entry, looked up): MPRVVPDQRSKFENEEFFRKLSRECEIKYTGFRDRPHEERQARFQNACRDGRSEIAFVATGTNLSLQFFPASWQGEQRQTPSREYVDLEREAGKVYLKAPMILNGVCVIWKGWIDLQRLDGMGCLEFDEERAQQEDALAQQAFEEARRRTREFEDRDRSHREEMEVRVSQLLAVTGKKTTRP
Text: NIH Chemical Genomics Center [NCGC] NIH Molecular Libraries Probe Production centers Network [MLPCN] MLPCN Grant: X01MH083259-01 Assay Submitter (PI): Paul Liu NCGC Assay Overview: Core Binding Factor (CBF) abnormalities are associated with 20-25% of all acute myeloid leukemias (AML), of which 5-10% are further sub classified as acute myelomonocytic leukemia with eosinophilia, also known as M4Eo in the FAB classification scheme. This subtype of leukemia is usually associated with chromosome 16 inversion (p13:q22). Chromosome 16 inversion results in formation of the fusion oncogene CBFB-MYH11, which encodes the fusion protein CBF-beta-SMMHC. […] It has been hypothesized that the interference of CBF-beta and RUNX1 binding could have therapeutic implications for patients with CBF mediated leukemias. We developed a CBF-beta and RUNX1 binding assay in AlphaScreenTM format and optimized it for high throughput screening to search for inhibitors. The goal of this project is to screen MLPCN's compound collection (MLSMR) for identifying the inhibitors of the interaction between CBF-beta and RUNX1 proteins as research probes. If these probes work well in the animal models, the ultimate goal of this project is to development a new drug treatment for this disease. This assay can not be used to assess how apparent inhibitors interfere with protein binding, and whether inhibitors specifically bind to either protein. Disruption of this protein-protein interaction, through any mechanism, is the intended target activity. The present data set was run to confirm the activity of analogs to the probe in the primary screening assay.
NCGC Assay Protocol Summary: Step, Parameter, Description (1) Reagent, 3 uL CBFb-His/RUNX1-biotin mix incubated together for 20 minutes at room temperature (30 nM each) (2) Compound or control, 23 nL compound stock solution (3) Incubation, 15 minutes at Room temperature (4) Reagent, 1 uL 50 ng each of beads (Nickel beads and streptavidin beads) (5) Incubation, 90 minutes at Room temperature (6) Detection, […], Envision reader in AlphaScreenTM mode Keywords: MLSMR, MLPCN, NIH Roadmap, qHTS, NCGC, Core binding factor, CBF, CBF-beta, Acute myeloid leukemia
`NCCCC[C@H](N)C(=O)Nc1ccc(Cl)cc1C(=O)c1ccc[nH]1` was tested, and the “activity change, negative = inhibition” value was 4.61% (inactive). With `NCCC(=O)Nc1ccc(Cl)cc1C(=O)c1ccc[nH]1` the “activity change, negative = inhibition” value was -19.4% (inactive). `CC(C)[C@H](N)C(=O)Nc1ccc(Cl)cc1C(=O)c1ccc[nH]1` was tested, and the “activity change, negative = inhibition” value was -13.5% (inactive). `CCC(=O)Nc1ccc(Cl)cc1C(=O)c1ccc[nH]1` was tested, and the “activity change, negative = inhibition” value was -7.27% (inactive). With `C[C@H](N)C(=O)Nc1ccc(Cl)cc1C(=O)c1ccc[nH]1` the “activity change, negative = inhibition” value was -16.8% (inactive). For `NCC(=O)Nc1ccc(Cl)cc1C(=O)c1ccc[nH]1`, the Potency was 29.6 µM (active).
